# Measurements reported in PubChem BioAssay (NCI).
# The panel holds about 83,000 compounds, 20% with a hit somewhere; the sample as a whole holds those more often.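 Note: values are percent growth. 100 is the growth of untreated cells, values between 100 and 0 indicate rising inhibition; between -100 and 0 indicates cell death.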 A number with no mark means an inactive call. Calls of active or inactive are those of the source. The calls were made as follows: active = growth percent below 10; inactive = the rest.
# Test system: COLO 205 colon
# Test: NCI-60 one-dose screen, 48 h (100 = growth as untreated, 0 = no growth, -100 = all killed)
# Details: 10 µM unless noted
row,SMILES,growth
1,O=C1Nc2ccc3c(c2/C1=C\c1cc2c(cc1Br)OCO2)OCO3,-37.1% (active)
2,Cc1ccc(N2CCN(C(C)C(N)=O)CC2)cc1 (stereo not given),122%
3,COc1cc(NC(N)=NCCC(C)(C)Oc2ccc(C(F)(F)F)cc2)ncc1C#N,-87.8% (active)
4,CCc1ccc(-c2ccc(=O)n(-c3ccc(S(N)(=O)=O)cc3)n2)cc1,26%
5,CC[N+](CC)=c1cc2oc3cc(N(C)C)ccc3nc-2cc1C,-9.82% (active)
6,COc1cccc(-c2nc3sccn3c2-c2ccnc(NCCCNS(=O)(=O)c3ccc(F)cc3)c2)c1,33.1%
7,N[C@H]1CN(C(=O)c2cc3cc(Br)c(F)c(F)c3[nH]2)C[C@@H]1O,118%
8,O=C(N/N=C/C=C\c1ccccc1)C(=O)N/N=C/C=C/c1ccccc1,122%
9,O=C(O)COc1ccc(-c2cssc2=S)cc1,109%
10,CCOC(=O)c1c(NS(=O)(=O)c2ccc(C)cc2)sc2c1CCC1(C2)OCCO1,115%
11,Cc1nc2ncccc2nc1Nc1ccc(S(=O)(=O)Nc2ccccn2)cc1,98.5%
12,Fc1ccc(Nc2ncnc3ccc(-c4cnc5[nH]ccc5c4)cc23)cc1Cl,11%
13,COc1ccc(C2C(C#N)=C(N)Oc3c2ccc2ccccc32)cc1 (stereo not given),91.1%
14,COc1ccc(C(=O)N2NC(=O)/C(=C/c3cn(-c4ccccc4)nc3-c3ccccc3)N=C2c2ccccc2)cc1,120%
15,C=C1C(=O)O[C@H]2[C@H]1CC/C(Cn1cc(CNC(=O)Cc3cn(C(=O)c4ccc(Cl)cc4)c4ccc(OC)cc34)nn1)=C\CC[C@@]1(C)O[C@@H]21,-74% (active)
